GRIN3A LBD mod: modulators (binders) of human NR3A ligand-binding domain; hit rate 2.5% among 340,000; NR3A LBD differential scanning fluorimetry, Tm shift; 0% = protein alone, 100% = glycine-bound protein; Tm shift relative to glycine control, % at 25 µM;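 active = melting temperature shift of at least 10% of the positive control shift, at one fixed dose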
SMARCA2 act: SMARCA2 function activation, primary screen | hit rate 1% among 370,000 | activation, % at 9.1 µM | MG213 cells, MMTV-luciferase reporter, dexamethasone, overnight; in the data active = activation above about 7.8%;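 note: 0% = vehicle wells and 100% = reference activator wells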
SKN-1 block: inhibitors of C. elegans SKN-1; inhibition, % at 21.8 µM; hit rate 0.49% among 360,000; C. elegans VP596 Pgst-4::GFP/RFP ratio, acrylamide-induced, 24 h;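 active = interference check ratio from 0.5 to 1.5 plus GFP to RFP signal ratio inhibition reaching or exceeding a fixed threshold, cut at about 30% in these data, passing the limit was not always enough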
NadD block: blocks S. aureus nicotinate mononucleotide adenylyltransferase; purified NadD enzyme, colorimetric absorbance read-out; inhibition, % at 20 µM; hit rate 0.78% among 360,000; in the data active = inhibition above about 26%
Vif inh: blocks HIV Vif function | HEK293T cells, Vif self-association by quenched fluorescence, imaging, 24 h | inhibition, % at 7.49 µM | hit rate 0.35% among 340,000 | AID 602346; in the data active = inhibition above about 50%, passing the limit was not always enough
esBAF inh: SWI/SNF esBAF complex inhibition; AID 602393; reporter increase, % at 12.5 µM; mouse ES cells, Bmi1-luciferase knock-in reporter, 24 h; 100% = twice the neutral-well signal; hit rate 2% among 350,000; in the data active = activation above about 40%;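 note: 0% = median of the plate's neutral control wells and 100% = double that signal; a rise in the Bmi1 reporter signal indicates esBAF inhibition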
Starred values were filed as active, the others as inactive; u = inconclusive; x = not tested or not shown. Hits are enriched below; roughly 5.2% of the tested compounds scored in any of these assays.

SMILES | GRIN3A LBD mod | SMARCA2 act | SKN-1 block | NadD block | Vif inh | esBAF inh
Cc1[nH]nc(-c2ccc(O)cc2O)c1-c1ccc(Cl)cc1 | 23* | -6 | 12 | 1 | -29 | -2
CCc1ccc(NS(=O)(=O)c2ccc3[nH]cc(C(=O)N4CCc5ccccc54)c(=O)c3c2)cc1 | 12* | 1 | 1 | 22 | -3 | x
O=C(NC(=S)NC1CCCCCCCCCCC1)c1cccnc1 | -8 | 4 | -11 | 2 | 4 | -2
Cc1ccc(S(=O)(=O)Nc2ccc3c(c2)C(=O)N([C@@H](C)CO)C[C@@H](C)[C@H](CN(C)C(=O)CCCN(C)C)OCCCC[C@H](C)O3)cc1 | x | x | x | x | x | 0
CCC(c1nnnn1CCOC)N1CCN(Cc2ccccc2)CC1 (stereo not given) | -4 | -2 | 36* | -3 | 14 | 2
O=C(CN1C(=O)NC(Cc2ccccc2)C1=O)Nc1ccccc1F (stereo not given) | -4 | -4 | 14 | 3 | 1 | -6
N#CC(C(=O)Nc1ccc(Cl)c(Cl)c1)=C1Nc2ccccc2N1 | 4 | -3 | 9 | 0 | -5 | x
N#C/C(=C1/CCCCCN1)c1nc2ccccc2[nH]1 | 3 | 4 | -1 | -4 | x | 50*
COCCCNc1ccn2nc(-c3ccc(OCCN4CCOCC4)cc3)cc2n1 | x | 7.9* | 1 | -10 | -1 | u
Cc1ccccc1S(=O)Cc1ccc(C(=O)N2CCN(C(=O)c3ccco3)CC2)o1 (stereo not given) | 0 | -2 | 35* | 3 | -9 | -3
Cc1ccccc1NC(=O)C(=O)N/N=C/c1cccc(Br)c1 | 34* | -1 | -25 | -1 | -2 | x
Cc1cc(N/N=C/c2ccc(Cl)cc2)nc(NCc2ccccc2)n1 | 27* | -1 | 17 | 0 | -4 | x
O=C(O)COc1ccc(-c2nccc(-c3ccccn3)n2)cc1 | 2 | -10 | -4 | 4 | 0 | -73
CCN(C(=O)CSc1nnc(Nc2cccc(C)c2C)s1)C1CCS(=O)(=O)C1 (stereo not given) | 0 | -3 | -2 | 1 | 56* | -4
O=C(Nc1ccc(S(=O)(=O)Nc2nccs2)cc1)c1c(F)c(F)c(F)c(F)c1F | -4 | -2 | 1 | 7 | x | x
COc1ccc(C)cc1NC(=O)C(NCC1CCCO1)c1ccccc1 (stereo not given) | 15* | -1 | -15 | -1 | 1 | x
O=C(O)CCC(=O)Nc1ccc(-c2nc3ccc(C(=O)c4ccccc4)cc3[nH]2)cc1 | -1 | 4 | 24 | -2 | -11 | 15
O=C1c2ccccc2[C@@H]2C[C@@H](O)[C@H](Nc3cccc4ccccc34)CCN12 | 0 | 0 | 17 | 14 | 83* | -4
CCNC(=O)COC(=O)COc1ccc(Cl)cc1C | -1 | -1 | 6 | -1 | 12 | -8
Cc1cc2ccccc2n1CCNC(=O)c1cccs1 | -23 | 2 | 46* | 11 | 0 | 21
O=C(COC(=O)C(Cc1ccccc1)NC(=O)c1cccs1)NCc1ccccc1 (stereo not given) | 0 | 0 | 8 | -5 | 59* | 1
O=C(C[C@H]1CC[C@@H]2[C@H](COC[C@@H](O)CN2Cc2ccccc2)O1)N1CCOCC1 | x | x | x | x | x | -8
COc1cc(OC)cc(-c2cc3ccccc3c(=O)o2)c1 | 1 | -1 | -1 | 1 | -1 | 48*
O=C(Nc1ccc2ncccc2c1)c1ccccc1Br | 18* | x | 26 | -1 | 2 | 110*
O=C1C(F)=CC(COC(c2ccccc2)(c2ccccc2)c2ccccc2)OC1n1cc(F)c(=O)[nH]c1=O (stereo not given) | -2 | -4 | -2 | 51* | -11 | x
SMILES | GRIN3A LBD mod | SMARCA2 act | SKN-1 block | NadD block | Vif inh | esBAF inh
C=CCn1cnc2c(c1=O)c1nc3ccccc3nc1n2/N=C/c1cccc(OC)c1 | 11* | 0 | 13 | -8 | 7 | -3
C[C@@H]1CN([C@@H](C)CO)C(=O)c2cc(NC(=O)c3ccccc3)ccc2O[C@@H](C)CCCCO[C@H]1CN(C)Cc1ccc2c(c1)OCO2 | x | x | x | x | x | -8
C[C@H](CO)N1C[C@H](C)[C@H](CN(C)CC2CCCCC2)Oc2c(NS(=O)(=O)c3ccc(Cl)cc3)cccc2C1=O | x | x | x | x | x | -9
CCCC#Cc1cnc2c(c1)C(=O)N([C@@H](C)CO)C[C@H](C)[C@@H](CN(C)C)O2 | x | x | x | x | x | -4
S=C(Nc1ccc(-c2nc3ccccc3[nH]2)cc1)Nc1cccnc1 | 37* | -1 | 8 | 5 | 0 | 17
COC(=O)c1ccc(NC(=O)CNc2ccccc2)cc1 | 42* | 0 | 6 | -4 | 10 | x
COc1ccc(NC(=O)N(C)C[C@H]2OCCCC[C@H](C)Oc3ccc(NS(=O)(=O)c4ccc(C)cc4)cc3C(=O)N([C@@H](C)CO)C[C@@H]2C)cc1 | x | x | x | x | x | 1

Source: PubChem BioAssay (several laboratories)
